The list is not random: actives were taken first. Their share in the collection is about 6.1%.
ATXN2 expr inh = inhibitors of ATXN2 expression; HEK-293 ATXN2-luciferase reporter, luminescence, 24 h; 360,000 tested, 0.72% active; Potency, µM (highest dose often 57 µM), inactives show at the top dose activity change, negative = inhibition, actives largely listed as inhibitors; note: % is set by controls: 0 for no effect and ±100 for the full control effect; nearly all actives have a fitted effect of over 55% in size
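qHTS (up to 57 uM final) was run with 24 h compound exposure of reporter cells at 37 °C. Each well was multiplexed: SteadyGlo luminescence measured ATXN2-luciferase expression after a fluorogenic Gly-Phe-AFC viability readout (25 uM final).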
Gal4-VP16 FLuc = counter-screen for ROR gamma inhibitors: Gal4-VP16 reporter; Drosophila S2 Gal4-VP16 UAS-luciferase, luminescence, 20 h; Potency, µM (doses to about 53.6 µM), without a hit: at the top dose activity, negative = inhibition, hits mostly inhibitors; 310,000 tested, 3.5% active; AID 2546;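 note: Gal4-VP16 expression switched on by copper sulfate through the metallothionein promoter; % is set by controls: 0 for no effect and ±100 for the full control effect; nearly all actives have a fitted effect of over 50% in size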
TGFb SMAD3 inh = blocks TGF-b signaling | Potency, µM (titrated, usually from 46.1 µM), inactives show at the top dose activity, negative = inhibition, hits mostly inhibitors | 410,000 tested, 1.2% active | AID 588855 | HepG2 CAGA-GFP TGF-b/SMAD3 reporter, GFP fluorescence, 18 h; TGF-beta stimulated, 500 pg/mL final; note: % is set by controls: 0 for no effect and ±100 for the full control effect; nearly all actives have a fitted effect of over 65% in size
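Cell-based qHTS in HEPG2 carrying a CAGA-GFP Smad reporter; compounds added before 500 pg/mL final TGF-beta, 18 h incubation at 37 degrees C, GFP fluorescence quantified per cell by imaging cytometry.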
RORgamma inh = blocks mouse ROR gamma transcriptional activity; P51450; Drosophila S2 Gal4-RORgamma UAS-luciferase reporter, 20 h; Potency, µM (titrated, usually from 53.6 µM), for the others: top-dose activity change, negative = inhibition, most hits filed as inhibitors; 310,000 tested, 5.4% active; AID 2551; note: % is set by controls: 0 for no effect and ±100 for the full control effect; nearly all actives have a fitted effect of over 60% in size
Target sequence (P51450 whole entry, looked up, the tested form may be a part): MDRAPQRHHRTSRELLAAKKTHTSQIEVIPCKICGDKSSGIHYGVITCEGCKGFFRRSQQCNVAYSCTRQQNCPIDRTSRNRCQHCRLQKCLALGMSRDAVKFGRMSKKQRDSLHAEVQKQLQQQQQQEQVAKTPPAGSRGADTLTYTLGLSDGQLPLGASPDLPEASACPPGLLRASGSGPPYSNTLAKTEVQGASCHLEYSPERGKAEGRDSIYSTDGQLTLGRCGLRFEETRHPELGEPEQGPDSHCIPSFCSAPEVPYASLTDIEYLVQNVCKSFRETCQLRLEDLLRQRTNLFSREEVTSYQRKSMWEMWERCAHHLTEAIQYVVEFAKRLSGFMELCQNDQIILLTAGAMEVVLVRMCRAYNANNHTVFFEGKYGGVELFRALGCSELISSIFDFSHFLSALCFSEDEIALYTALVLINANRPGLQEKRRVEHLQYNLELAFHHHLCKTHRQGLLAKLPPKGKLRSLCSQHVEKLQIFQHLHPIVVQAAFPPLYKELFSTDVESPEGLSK
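Using a luciferase readout, inhibitors were identified by reduced reporter activity in Drosophila cells coexpressing a copper-inducible Gal4–ROR gamma fusion and UAS-driven Photinus luciferase, incubated 20 hr after 700 uM copper sulfate.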
HepG2 viability = HepG2 cytotoxicity, counter-screen for TGF-b inhibitors | 410,000 tested, 0.76% active | HepG2 CAGA-GFP viability, ATP luminescence, 18 h | Potency, µM (highest dose often 46.1 µM), inactives show top-dose activity change, negative = cytotoxicity, most hits filed as cytotoxic
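CellTiter-Glo luminescence gave cytotoxicity after 18 hours at 37 degrees C. The cells were HepG2 CAGA-GFP in 1% FBS DMEM, stimulated with 500 pg/mL TGF-beta after compound addition. %Activity was normalised to no-cell wells (complete cell-killing) and DMSO (no toxicity), and curves were fitted and classified.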
S2 tox = reduces viability in counter-screen for ATXN expression inhibitors. S2 cells (HEK-293 line with an ATXN2-luciferase reporter) viability, CellTiter-Fluor protease fluorescence, 24 h. Potency, µM (titrated, usually from 56.7 µM), usual class: cytotoxic. 400,000 tested, 0.49% active. AID 651635; note: nearly all actives have a fitted effect of over 40% in size
Active calls of the source: *; i = inactive; ? = inconclusive; / = no result given; [ ] = another dose, or the depositor's remark. Calls come from the whole dose curve; as a rule, active = well fitted curve in the direction sought with a large enough effect; inconclusive = small, poorly fitted or top-dose-only effect, or another doubt; inactive = no such curve, though single readings can be large; an effect the other way counts as inactive or inconclusive. Potency is the fitted concentration of half-maximal effect.

SMILES	ATXN2 expr inh	Gal4-VP16 FLuc	TGFb SMAD3 inh	RORgamma inh	HepG2 viability	S2 tox
O=C(Nc1ccccc1N1CCCCC1)c1ccccc1F	-4.0%	-22.9%	2.3%	-15.4%	-14.0%	i
Cc1cccnc1C(NC(=O)C1CCN(CCOc2ccc(F)cc2)CC1)c1ccc(Cl)cc1 (centres undefined)	0.0%	/	?	/	11.2µM*	?
Oc1cc(OCc2ccccc2)ccc1-c1[nH]ncc1-c1ccccc1	?	?	?	10µM*	20µM*	?
Cc1cc(C)c(S(=O)(=O)N(CC(=O)O)CC(=O)O)c(C)c1	/	-0.9%	-2.3%	-9.0%	2.1%	/
CC(C)(C)C(=O)COC(=O)CNC(=O)c1ccc(Oc2ccccc2)cc1	0.1%	-2.1%	23.4%	0.0%	6.6%	i
O=S(=O)(O)c1cc(O)c2c(O)c(N=Nc3cc(Cl)ccc3O)c(S(=O)(=O)O)cc2c1	?	?	-20.2%	?	-31.2%	8.91µM*
Cc1ccc(-n2c(Cc3ccccc3)n[nH]c2=S)c(C)c1	-8.4%	?	-7.9%	1.58µM*	-7.5%	i
CCOc1ccc(C(=O)c2cn(CC(=O)Nc3ccc(F)c(F)c3)c3cc4c(cc3c2=O)OCCO4)cc1	-27.3%	/	?	/	-5.6%	i
CCOc1cc(C(Nc2cc(C)ccn2)c2ccc3cccnc3c2O)ccc1OC (centres undefined)	/	/	0.794µM*	/	-49.4%	/
Cc1ccc(NC(=S)NNC(=O)Cn2nc(C(F)F)cc2C(F)F)cc1	-1.2%	-24.6%	-5.1%	2.24µM*	-0.5%	i
CC1=CN2C(=N)/C(=C/c3ccc(C)o3)C(=O)N=C2S1	0.5%	10µM*	1.4%	1.41µM*	-0.7%	?
CC(C)(C)c1ccc(/C=C/C(=O)N2CCc3ccccc3C2)cc1	8.8%	1µM*	-8.7%	?	-15.9%	i
CN1CCN(c2nc(-c3ccccc3O)nc3ccccc23)CC1	-25.3%	-14.3%	2.4%	8.91µM*	1.8%	i
CCN1c2ccccc2-c2nc3ccccc3n2C1c1ccco1 (centres undefined)	-7.2%	?	-20.4%	15.8µM*	-11.1%	i
Cc1ccc(SC[C@H](C)CN2CC[C@H](NC(=O)OCc3ccccc3)CCC2=O)cc1	-1.7%	-4.7%	-5.7%	24.5%	1.6%	i
CC(=O)C1=C(OC(=O)C(C)C)c2ccccc2S(=O)(=O)N1Cc1ccccc1	13.2%	/	-6.3%	/	-5.2%	i
COC(=O)C1[C@@H](OC)C(OC(=O)COc2ccc(OC)cc2)C[C@@H]2CN3CCc4c([nH]c5cc(OC)ccc45)[C@H]3C[C@H]12 (some centres undefined)	/	-7.3%	/	11.5%	/	/
Cc1ccc2nc3c(cc(C#N)c(=O)n3-c3nnc(SCc4ccccc4)s3)c(=O)n2c1	1.8%	/	19.5%	/	7.3%	i
CN[C@H](CC(C)C)C(=O)N[C@H]1C(=O)N[C@@H](CC(N)=O)C(=O)N[C@H]2C(=O)N[C@H]3C(=O)N[C@H](C(=O)N[C@@H](C(=O)O)c4cc(O)cc(O)c4-c4cc3ccc4O)[C@H](O)c3ccc(c(Cl)c3)Oc3cc2cc(c3O[C@@H]2O[C@H](CO)[C@@H](O)[C@H](O)[C@H]2O[C@H]2C[C@](C)(N)C(O)[C@H](C)O2)Oc2ccc(cc2Cl)[C@H]1O (some centres undefined)	/	/	/	/	/	i
O=C(O)CC(NC(=S)NCc1ccccc1)C(=O)O (centres undefined)	?	11.2µM*	-5.3%	15.8µM*	-24.9%	i
CN(C)CCNC(=O)c1cccc(-c2cnc3c(NC=O)cc(-c4cccc(F)c4)cn23)c1	?	/	20µM*	/	12.6µM*	/
O=C(Nc1ccc(OC(F)F)cc1)c1ccccn1	4.3%	-0.7%[10 µM]	-3.8%	-9.9%	-13.6%	i
COc1ccc(CNC(=O)Nc2cccc3ccccc23)cc1	6.9%	?	20.5%	1.1%	-5.5%	i
COc1ccc(NCc2nnc(SCC(=O)Nc3nc(-c4ccccc4)cs3)n2-c2ccccc2)cc1	-30.6%	5.01µM*	-12.6%	8.0%	-5.3%	?

Source: PubChem (National Center for Advancing Translational Sciences (NCATS))
